Assay [1] is described as follows: qHTS assay to identify small molecule agonists of the vitamin D receptor (VDR) signaling pathway - cell viability counter screen (AID 743224). Note: nearly all actives have a fitted effect of over 50% in size. Note: potency is the fitted concentration of half-maximal effect. Summed up:
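VDR-bla cells, 4 h after plating, exposed to compounds for 16 h at 37C; viability then read in the same wells as CellTiter-Glo luminescence after 30 min at room temperature, following the bla FRET read.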

Assay [2] is described as follows: qHTS assay to identify small molecule antagonists of the vitamin D receptor (VDR) signaling pathway - cell viability counter screen (AID 743225). Note: nearly all actives have a fitted effect of over 50% in size. Note: potency is the fitted concentration of half-maximal effect. In short, it runs like this: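 Luminescent cell viability (CellTiter-Glo) in VDR-bla HEK 293T cells after 16 h compound exposure at 37C in the presence of 3 nM final 1-alpha,25-dihydroxy vitamin D3.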
(In general: Quantitative high-throughput screening tests each substance at several concentrations.)

The nature of assay [3]: qHTS assay to identify small molecule agonists of the NFkB signaling pathway - cell viability counter screen (AID 1159515; calls by dose curve; note: nearly all actives have a fitted effect of over 55% in size; note: potency is the fitted concentration of half-maximal effect). Summed up: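 NFkB-bla ME-180 cells, 2,000/well, plated overnight at 37 C; compound added for 5 hr at 37 C. Viability read in the same wells as the bla reporter, by CellTiter-Glo luminescence after 30 min at room temperature.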
Assay [4] can be described thus: qHTS assay to identify small molecule agonists of the endoplasmic reticulum stress response signaling pathway (AID 1159516; active = well fitted activation curve with a large enough effect in the signal ratio in the repeat runs, not every such curve was filed as active; the % refers to the signal ratio; note: potency is the fitted concentration of half-maximal effect). In short, it runs like this:
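CellSensor ESRE-bla HeLa cells, 1,500 per well, plated overnight, then exposed to compounds for 5 hr at 37 C. Beta-lactamase reporter read with LiveBLAzer B/G FRET substrate after 2 hr at room temperature, 405 nm excitation, 460 and 530 nm emission.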

The nature of assay [5]: qHTS assay to identify small molecule antagonists of the retinoid-related orphan receptor gamma (ROR-gamma) signaling pathway - cell viability counter screen (AID 1159520). Note: nearly all actives have a fitted effect of over 50% in size. Note: potency is the fitted concentration of half-maximal effect. In short, it runs like this:
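Cytotoxicity was read from cellular ATP (CellTiter-Glo luminescence) after 16 hr at 37 C with 1 uM doxycycline induction. The inducer was added 2 hr after compound transfer to Tet-on ROR gamma CHO cells.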

For assay [6], the target named is Nuclear receptor ROR-gamma (Homo sapiens) (UniProt P51449). The experiment in a line: qHTS assay to identify small molecule antagonists of the retinoid-related orphan receptor gamma (ROR-gamma) signaling pathway (AID 1159521; note: nearly all actives have a fitted effect of over 50% in size; note: potency is the fitted concentration of half-maximal effect). Summed up:
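CHO cells expressing RORγ under a TET-on promoter, luciferase under RORE control. Dox 1 uM final, 16 h; compounds added 2 h prior. Luminescence decrease measured.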

Assay [7] in a line: qHTS assay to identify small molecule agonists of the AP-1 signaling pathway - cell viability counter screen (AID 1159525; calls by dose curve; note: nearly all actives have a fitted effect of over 55% in size; note: potency is the fitted concentration of half-maximal effect). In short, it runs like this:
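Luminescent ATP readout (Cell Titer Glo, 30 min RT), normalised to DMSO and tetra n-octyl ammonium bromide controls. Cells were ME-180 AP-1-bla in 0.5% dialyzed FBS Opti-MEM, with a 5 h, 37 °C compound exposure.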

The nature of assay [8]: qHTS assay to identify small molecule agonists of the AP-1 signaling pathway (AID 1159526; calls by dose curve; note: potency is the fitted concentration of half-maximal effect).
The nature of assay [9]: qHTS assay to identify small molecule agonists of the RXR signaling pathway - cell viability counter screen (AID 1159529). Note: nearly all actives have a fitted effect of over 50% in size. Note: potency is the fitted concentration of half-maximal effect. In short, it runs like this: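 Same-well viability check after the LiveBLAzer FRET read: CellTiter-Glo added, luminescence measured after 30 min at room temperature. Reporter HEK 293T cells had been treated with compounds for 16 hr following a 5 hr preincubation.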

Assay [10] can be described thus: qHTS assay to identify small molecule antagonists of the retinoid acid receptor (RAR) signaling pathway - cell viability counter screen (AID 1159551). Note: nearly all actives have a fitted effect of over 35% in size. Note: potency is the fitted concentration of half-maximal effect. Summed up:
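C3RL4 RARE-luciferase cells, 1,000/well, incubated overnight, then dosed with compound plus 1 uM retinol (final). After 6 hr at 37 C, viability read by CellTiter-Glo ATP luminescence following 30 min at room temperature.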

The nature of assay [11]: qHTS assay to identify small molecule agonists of the retinoic acid receptor (RAR) signaling pathway (AID 1159553). Note: potency is the fitted concentration of half-maximal effect. The following applies: C3RL4 RARE luciferase reporter, agonist, 6 h; activation: at 73.3 µM (top of the series) unless noted. In short, it runs like this: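 C3RL4 RARE-luciferase cells were seeded at 1,000/well and grown overnight at 37 C, then exposed to compounds for 6 hr at 37 C, 5% CO2. Luciferase reagent was added and luminescence was read after 30 min at room temperature.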

For assay [12], the target named is Retinoic acid receptor RXR-alpha (Homo sapiens) (UniProt P19793). Kind of assay: qHTS assay to identify small molecule agonists of the RXR signaling pathway (AID 1159527; calls by dose curve; note: nearly all actives have a fitted effect of over 35% in size). Summed up: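 Beta-lactamase reporter assay, agonist format. Engineered HEK 293T line, charcoal-stripped FBS at 2%, overnight (16 hr) exposure, fluorescence at 460 and 530 nm after 405 nm excitation.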
Chain of Retinoic acid receptor RXR-alpha (Homo sapiens) (P19793 whole entry, looked up): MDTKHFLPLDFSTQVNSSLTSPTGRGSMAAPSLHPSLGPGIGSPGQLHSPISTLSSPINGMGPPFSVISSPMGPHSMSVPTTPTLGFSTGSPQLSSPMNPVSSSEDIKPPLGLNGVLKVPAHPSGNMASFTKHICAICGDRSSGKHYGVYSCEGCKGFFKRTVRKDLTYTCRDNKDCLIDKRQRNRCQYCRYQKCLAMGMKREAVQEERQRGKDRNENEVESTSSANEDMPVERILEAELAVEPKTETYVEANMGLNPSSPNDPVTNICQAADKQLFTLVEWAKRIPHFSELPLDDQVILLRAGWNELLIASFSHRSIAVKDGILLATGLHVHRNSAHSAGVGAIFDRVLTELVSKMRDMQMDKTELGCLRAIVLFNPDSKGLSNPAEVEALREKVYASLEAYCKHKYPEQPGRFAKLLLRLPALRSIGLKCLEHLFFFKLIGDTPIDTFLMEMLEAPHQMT

Assay [13] in a line: qHTS assay to identify small molecule antagonists of the retinoic acid receptor (RAR) signaling pathway (AID 1159552; note: nearly all actives have a fitted effect of over 50% in size; note: potency is the fitted concentration of half-maximal effect). Summed up: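 Readout: luciferase luminescence, 30 min post-reagent at RT. Setup: C3RL4 RARE reporter cells, compounds plus retinol 1 uM final, 6 hr incubation at 37 C and 5% CO2.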
A short description of assay [14]: qHTS assay to identify small molecule antagonists of the estrogen related receptor (ERR) signaling pathway - cell viability counter screen (AID 1224818). In short, it runs like this: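 ERR cells, 2,000 per well, compound added after 6 h and incubated 17.5 h at 37 C. Viability read by CellTiter-Fluor fluorescence after a further 30 min at 37 C.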
Assay [15] can be described thus: qHTS assay to identify small molecule antagonists of the estrogen related receptor signaling pathway with the pleiotropic PPARgamma coactivator (PGC) cell viability counter screen (AID 1224822). In short, it runs like this:
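PGC/ERR cells rested 6 h, then compound-treated 17.5 h at 37 C. CellTiter-Fluor added for 30 min at 37 C, viability measured by fluorescence intensity.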

Values joined by “and” are separate entries in the source; they are usually repeats but may differ in a detail not shown here. Equal values may be shown once. Records with an inconclusive call do not appear. Active and inactive are the calls of the source. Unless noted, calls come from the whole dose curve; as a rule, active = well fitted curve in the direction sought with a large enough effect in the repeat runs; inconclusive = weak or mixed curves; inactive = no such curve, though single readings can be large; an effect the other way counts as inactive or inconclusive.

On to `CCO[Si](OCC)(OCC)OCC`, for which the Potency result in [1], in [2], in [3], in [4], in assay [5] and in assay [6] was “inactive” each time. The Potency entry in assay [7], in [8], in [9], in [10] and in assay [11] was “inactive” in each case.
Consider `COC(C)=O`, for which the Potency result in [1], in [2], in assay [3], in assay [4], in [5] and in assay [6] was “inactive” each time. For the same compound, the Potency result in assay [7], in [8], in assay [12], in [10], in [13] and in [11] was “inactive” throughout.
For the compound `CCC(=O)OC(=O)CC`, the Potency entry in assay [1], in [2], in assay [3], in assay [4], in [5] and in assay [6] was “inactive” in each case. The Potency result in assay [7], in assay [8], in assay [10], in assay [13] and in assay [11] was “inactive” each time. Besides, in assay [9], the Potency is 43.3 µM (active).
Consider `Cc1c2ccccc2c(C)c2c1ccc1ccccc12`, for which the Potency in [1] is 43.2 µM (active) and 27.5 µM (active); in [2], 43.2 µM (active) and 19.5 µM (active); in [3], 12.2 µM (active); in assay [4], 43.2 µM (active); in [5], 60.5 µM (active) and 27.3 µM (active); in [6], 24.1 µM (active) and 21.7 µM (active). Also, the Potency in assay [9] is 19.3 µM (active) and 19.5 µM (active); in assay [11] it was 54.5 µM (active). Further, the Potency result in assay [7], in [10] and in assay [13] was “inactive” throughout.
As to `O=C(O)c1cc(O)c2ccccc2c1O`, the Potency in assay [1] is 38.9 µM (active); in [3], 21.9 µM (active); in assay [5], 17.2 µM (active); in assay [6], 13.7 µM (active); in [7], 4.9 µM (active); in assay [9] it was 30.9 µM (active). The Potency is 61.1 µM (active) in assay [10] and 68.6 µM (active) in [13]. Besides, the Potency entry in [4] was “inactive”.
For the compound `O=[N+]([O-])c1ccc(F)c(Cl)c1`, the Potency result in assay [1], in [2], in assay [3], in assay [4], in assay [5] and in assay [6] was “inactive” throughout. Also, the Potency entry in assay [7], in [8], in assay [12], in assay [10], in assay [13] and in [11] was “inactive” throughout.
Turning to `NC(=O)c1cccc([N+](=O)[O-])c1`, the Potency entry in assay [1], in [2], in assay [3], in [4], in assay [5] and in assay [6] was “inactive” in each case. The Potency result in [7], in assay [8], in [12], in [9] and in assay [10] was “inactive” throughout.
For `OC[C@H]1O[C@H](O[C@H]2O[C@H](CO)[C@@H](O)[C@H](O)[C@H]2O)[C@H](O)[C@@H](O)[C@@H]1O`, the Potency result in assay [1], in assay [3], in assay [4], in [5], in assay [6] and in assay [7] was “inactive” each time. Moreover, the Potency entry in assay [8], in assay [9], in assay [10] and in assay [11] was “inactive” each time.
In the case of `Cc1c(C)c([N+](=O)[O-])c(C(C)(C)C)c([N+](=O)[O-])c1C`, the Potency entry in assay [3], in assay [4], in assay [5], in [6], in assay [7] and in assay [8] was “inactive” in each case. For the same compound, the Potency result in assay [10], in [13] and in assay [11] was “inactive” in each case. The Potency in [9] is 43.6 µM (active).
Regarding `Cc1ccc(O)c(N)c1`, the results for the Potency in assay [1], in assay [8] and in [11] were 19.5 µM (active), 55 µM (active) and 21.7 µM (active), respectively. In addition, the Potency entry in assay [2], in assay [3], in assay [4], in [5], in assay [6] and in assay [7] was “inactive” throughout. Besides, the Potency result in [10] and in assay [13] was “inactive” in each case.
`C=CC(C)(CCC=C(C)C)OC=O` (centres undefined): the Potency entry in [1], in assay [2], in assay [3], in assay [4], in assay [5] and in assay [6] was “inactive” each time. The Potency entry in [7], in [8], in assay [12], in assay [9] and in assay [10] was “inactive” in each case.
Consider `COc1cc(/C=C/c2ccccc2)oc(=O)c1`, for which the Potency entry in assay [1], in assay [2], in [3], in [4], in [5] and in assay [6] was “inactive” throughout. The Potency result in assay [7], in assay [8], in assay [9], in assay [10] and in [13] was “inactive” throughout. Moreover, the Potency in assay [11] is 0.564 µM (active).
Take `CC/C=C\CCCCCO`: the Potency entry in [1], in assay [2], in assay [3], in [4], in assay [5] and in assay [6] was “inactive” in each case. In addition, the Potency result in [7], in assay [8], in assay [9] and in [10] was “inactive” each time.
With `CC(CCc1ccccc1)NCC(O)c1ccc(O)c(C(N)=O)c1` (centres undefined), the Potency entry in [3], in assay [4], in assay [5], in assay [6], in [7] and in [12] was “inactive” each time. Further, the Potency result in assay [9], in assay [10], in assay [13], in assay [11] and in assay [15] was “inactive” each time. The compound was classed as inactive in assay [14].
For the compound `CC(C)NC[C@@H](O)COc1ccc(CC(N)=O)cc1`, the Potency result in assay [1], in assay [3], in [4], in [5], in assay [6] and in assay [7] was “inactive” throughout. Besides, the Potency result in assay [8], in [9], in assay [10] and in assay [11] was “inactive” throughout.

Source of the values: PubChem BioAssay (Tox21).
